Screening data deposited in PubChem BioAssay by National Center for Advancing Translational Sciences (NCATS).
Sampled rows, rich in hits. Any-hit rate of the full collection: about 3.3%.
TbPYK inhibitor – qHTS of Trypanosoma Brucei Inhibitors | pyruvate kinase (Trypanosoma brucei), Q57TT1 | TbPYK enzyme, Kinase-Glo Plus ATP luminescence, 45 min | Potency, µM (doses to about 76.8 µM), without a hit: at the highest dose activity, negative = inhibition, most hits filed as inhibitors | actives 0.12% (n = 410,000); note: nearly all actives have a fitted effect of over 50% in size
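Activity of T. brucei pyruvate kinase was followed by Kinase-Glo Plus luminescence after the enzyme reacted 45 min at room temperature with 130 uM ADP (final) and substrate. Test compounds were added before ADP at multiple concentrations.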
Giardia FBPA inh – qHTS Assay for Inhibitors of Fructose-1,6-bisphosphate Aldolase from Giardia Lamblia. A8B2U2. purified Giardia FBPA. Potency, µM (series often up to 59.6 µM), for inactives: at the highest dose activity, negative = inhibition, most hits filed as inhibitors. actives 0.71% (n = 290,000). AID 2451, 2010; note: nearly all actives have a fitted effect of over 55% in size
Target sequence (A8B2U2 whole entry, looked up): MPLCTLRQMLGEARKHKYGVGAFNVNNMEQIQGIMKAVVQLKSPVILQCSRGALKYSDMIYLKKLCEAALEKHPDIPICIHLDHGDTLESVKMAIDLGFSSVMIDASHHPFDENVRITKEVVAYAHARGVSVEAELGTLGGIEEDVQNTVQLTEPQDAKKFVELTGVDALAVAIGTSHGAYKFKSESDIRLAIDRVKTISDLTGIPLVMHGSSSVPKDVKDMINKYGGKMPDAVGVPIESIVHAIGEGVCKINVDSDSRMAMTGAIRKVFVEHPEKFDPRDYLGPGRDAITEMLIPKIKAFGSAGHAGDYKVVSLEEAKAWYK
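40 nM FBPA preincubated 10 min at RT with compound (up to 57.5 uM final), then substrate plus GAPDH/TPI/NAD/arsenate coupling and diaphorase/resazurin added. Fluorescence read after 20 min at RT, 525/598 nm.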
Sm TGR block – qHTS Assay for the Inhibitors of Schistosoma Mansoni Peroxiredoxins; purified TGR, DTNB reduction, TNB absorbance 405 nm; Potency, µM (doses to about 114 µM), for inactives: at the highest dose activity change, negative = inhibition, hits mostly inhibitors; Schistosoma mansoni thioredoxin glutathione reductase (TGR), Q962Y6; AID 485364, 2010; actives 3% (n = 360,000); note: nearly all actives have a fitted effect of over 60% in size
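TGR 20 nM + NADPH 100 uM (dispensed conc.), cpd preinc 15 min RT; start with NADPH (500 uM addition) then DTNB (15 mM addition). Kinetic TNB absorbance, 405 nm filter. Four-parameter Hill fit across titration.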
LmPK inh – qHTS Assay for Inhibitors of Leishmania Mexicana Pyruvate Kinase (LmPK); Q27686; purified LmPK, Kinase-Glo ATP luminescence, 1 h; Potency, µM (titrated, usually from 57.5 µM), inactives show at the top dose activity change, negative = inhibition, most hits filed as inhibitors; actives 0.37% (n = 290,000)
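Pyruvate kinase activity monitored as ATP production (luciferase luminescence). Conditions: 0.1 nM enzyme, 0.5 mM PEP, 0.1 mM ADP, 1 h, RT; normalized against uninhibited and no-enzyme wells.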
RE007 growth inh – qHTS Assay for Inhibitors of the HIV-1 protein Vpr | actives 0.21% (n = 360,000) | Potency, µM (doses to about 92.2 µM), without a hit: at the top dose activity change, negative = less growth, actives largely listed as inhibitors | S. pombe RE007 Vpr strain, BacTiter-Glo ATP luminescence, 24 h | AID 651644, 2012; active = well fitted falling curve with a large enough effect; inconclusive = small, poorly fitted or top-dose-only effect; inactive = no such curve, though single readings can be large or run the other way; note: nearly all actives have a fitted effect of over 50% in size
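Fission yeast RE007 carrying one integrated HIV-1 vpr copy, seeded at OD 0.01 in PMG+AL medium with 23 nL pinned compound. Grown 24 h at 30 degrees; viability read by BacTiter-Glo luminescence after 5 min.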
* hit, by the source's call. Unless noted, calls come from the whole dose curve; as a rule, active = well fitted curve in the direction sought with a large enough effect; inconclusive = small, poorly fitted or top-dose-only effect, or another doubt; inactive = no such curve, though single readings can be large; an effect the other way counts as inactive or inconclusive. % is set by controls: 0 for no effect and ±100 for the full control effect; potency is the fitted concentration of half-maximal effect.

How did O=C(C(Cc1ccccc1)N1C(=O)C2C3C=CC(C3)C2C1=O)N1CCCCCC1 (stereo unspecified) do in these assays?
TbPYK inhibitor: 1%; Giardia FBPA inh: -2%; Sm TGR block: 79µM*; LmPK inh: 7%; RE007 growth inh: 2%

How did Cc1cc(N2CCOCC2)ccc1/C=C\[N+](=O)[O-] do in these assays?
TbPYK inhibitor: -22%; Giardia FBPA inh: 0%; Sm TGR block: 20µM*; LmPK inh: -11%; RE007 growth inh: 7.9µM*

Results for Cn1c(O)c(C(=Nc2ccccc2)SCc2ccc(Cl)cc2)c(=O)n(C)c1=O ?
TbPYK inhibitor: -19%; Giardia FBPA inh: inconclusive; Sm TGR block: 20µM*; LmPK inh: -6%; RE007 growth inh: -10%

What do the screens show for `C#CCNC(=O)C1=C[C@H](c2ccc(Br)cc2)C[C@H](OCCCCO)O1`?
TbPYK inhibitor: 0%; Giardia FBPA inh: -15%; Sm TGR block: 16µM*; LmPK inh: 5%; RE007 growth inh: -4%

What do the screens show for `COC(=O)C1=C(C)N(CC2CCCO2)C(=O)/C1=C\c1ccc(O)cc1` (stereo unspecified)?
TbPYK inhibitor: 3%; Giardia FBPA inh: -18%; Sm TGR block: 50µM*; LmPK inh: 0%; RE007 growth inh: -9%

Results for CSc1cccc(NC(=S)N2CCC(N(C)C(C)C)CC2)c1 ?
TbPYK inhibitor: -2%; Giardia FBPA inh: 1%; Sm TGR block: -29%; LmPK inh: 10%; RE007 growth inh: 12%

Results for COc1ccc(-c2ccc(SC)nn2)cc1 ?
TbPYK inhibitor: inconclusive; Giardia FBPA inh: -10%; Sm TGR block: 7%; LmPK inh: 14µM*; RE007 growth inh: inconclusive

How did CCCC1(C(=O)OC)C=C2C(=C(C(C)C)C(=O)C2C)CN1 (stereo unspecified) do in these assays?
Giardia FBPA inh: -20%

Results for COc1ccc(CNC(=O)[C@H](C)N2C(=O)N3CCc4c([nH]c5ccccc45)[C@@]3(C)C2=O)cc1OC ?
TbPYK inhibitor: 4%; Giardia FBPA inh: 8%; Sm TGR block: 8%; LmPK inh: 1%; RE007 growth inh: 6%

How did O=C(C1=C[C@@H](c2ccccc2)C[C@@H](OCc2ccc(CO)cc2)O1)N1CCN(Cc2ccc3c(c2)OCO3)CC1 do in these assays?
TbPYK inhibitor: 0%; Giardia FBPA inh: -11%; Sm TGR block: -9%; LmPK inh: 3%; RE007 growth inh: 7%

How did O=C(COc1ccc(/C=N/NC(=O)c2cc3ccccc3o2)cc1Br)Nc1ccccc1 do in these assays?
TbPYK inhibitor: 1%; Giardia FBPA inh: -5%; Sm TGR block: -18%; LmPK inh: -1%; RE007 growth inh: 4%

What do the screens show for `N/C(=N\OC(=O)C1CCCCC1)c1ccccn1`?
TbPYK inhibitor: -27%; Giardia FBPA inh: -1%; Sm TGR block: -22%; LmPK inh: 14µM*; RE007 growth inh: -28%

How did O=[N+]([O-])c1ccccc1CN1CCN(S(=O)(=O)c2ccccc2)CC1 do in these assays?
TbPYK inhibitor: 16%; RE007 growth inh: 18%

What do the screens show for `CCN(CC)S(=O)(=O)c1ccc(OCC(=O)NCc2ccco2)cc1`?
TbPYK inhibitor: -4%; Giardia FBPA inh: 0%; Sm TGR block: 22µM*; LmPK inh: 1%; RE007 growth inh: 0%

How did O=C(O)C1Nc2c(C(=O)N3CCOCC3)cccc2C2C=CCC12 (stereo unspecified) do in these assays?
TbPYK inhibitor: inconclusive; Giardia FBPA inh: inconclusive; Sm TGR block: inconclusive; LmPK inh: -4%; RE007 growth inh: 20%

How did COc1cccc(NC(=O)Nc2cccc(C(=O)O)c2)c1 do in these assays?
TbPYK inhibitor: 2%; Giardia FBPA inh: 9%; Sm TGR block: -1%; LmPK inh: -23%; RE007 growth inh: 5%

What do the screens show for `O=C(O)CCN1CC2([N+](=O)[O-])C=CC(=O)C([N+](=O)[O-])(C1)C2CC(=O)c1ccccc1` (stereo unspecified)?
TbPYK inhibitor: -25%; Giardia FBPA inh: inconclusive; Sm TGR block: 18µM*; LmPK inh: -4%; RE007 growth inh: 7%

Results for C=C1C(=O)[C@@]23[C@H](O)C[C@@H]4C(C)(C)CC[C@H](O)[C@]4(C)[C@@H]2C[C@H](O)[C@@H]1[C@H]3O ?
TbPYK inhibitor: -5%; Giardia FBPA inh: 0%; Sm TGR block: 10µM*; LmPK inh: 5%; RE007 growth inh: 2%
